Screening data (PubChem)
ELG1 genotox – genotoxicity induction in ELG1-luciferase HEK293T cells | Potency, µM (series often up to 46 µM), for the others: at the highest dose activity change, positive = activation, most hits filed as activators | HEK293T ELG1-luciferase reporter, luminescence, 16 h | AID 504466 | actives 1.3% (n = 330,000); also: % of control where 0% means no effect; nearly all actives have a fitted effect of over 60% in size
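HEK293T cells expressing luciferase-tagged ELG1 were treated with compound or DMSO for 16 hr at 37°C. Luciferase activity was then read after 30 min with ONE-Glo at room temperature; rising signal flags genetic stress.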
Rab9 prom act – activates the Rab9 promoter | actives 2.8% (n = 320,000) | Huh7 Rab9 promoter-luciferase reporter, luminescence, 24 h | AID 485297 | Potency, µM (doses to about 9.22 µM), for inactives: at the top dose activation, negative = inhibition, actives largely listed as activators; also: % of control where 0% means no effect; nearly all actives have a fitted effect of over 60% in size
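Steps: seed 1500 Huh7 Rab9-luc cells per well, rest 2 h at 37 °C; add compound in DMSO; incubate 24 h; add luciferase reagent, 10 min ambient; read luminescence.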
p53 reactivator – mutant p53 re-activation in reporter cells. H1299 p53-A138V BP100-luciferase reporter, luminescence, 24 h. Potency, µM (doses to about 92.2 µM), for inactives: at the highest dose activity change, positive = activation, actives largely listed as activators. actives 0.063% (n = 320,000); also: % of control where 0% means no effect; nearly all actives have a fitted effect of over 45% in size
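p53-null H1299 cells stably carrying temperature-sensitive p53-A138V and a BP100-luciferase reporter were pinned with compounds (4-point, 1:5 series) and held 24 hrs at 37 deg C. Luminescence was read 10 min after detection reagent.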
SMN2 splice up – SMN2 splice variant enhancement | HEK293 SMN2-luciferase splicing reporter, luminescence, 30-36 h | Potency, µM (doses to about 46.1 µM), for the others: at the highest dose activity change, positive = activation, hits mostly activators | actives 2.8% (n = 210,000); also: % of control where 0% means no effect; nearly all actives have a fitted effect of over 55% in size
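qHTS luciferase splicing reporter: luminescence rises when SMN2 exon 7 is included in transfected HEK293 cells. Compound exposure lasted 30-36 h at 37C, with 4.5 mM final sodium butyrate as control, followed by a ONE-Glo read.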
NPC1 promoter act – activators of NPC1 promoter; Potency, µM (top dose mostly 9.22 µM), without a hit: top-dose activation, hits mostly activators; actives 2.4% (n = 320,000); AID 485313; Huh7 NPC1 promoter luciferase reporter, 24 h; also: % of control where 0% means no effect; nearly all actives have a fitted effect of over 60% in size
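Stably transfected Huh7 (NPC1 promoter→luciferase), 1500 cells/well in Opti-MEM + 10% FBS, 2 h settle, then compound 24 h at 37 °C. Luminescence after 10 min with Amplite reagent.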
FLuc counter – counter-screen for miR-21 project: firefly luciferase inhibitors or activators; AID 588342; purified FLuc, Km substrates, luminescence inhibition; actives 6.9% (n = 360,000); Potency, µM (series often up to 57.5 µM), for inactives: at the top dose activity change, negative = inhibition, actives largely listed as inhibitors;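 also: plate controls were vehicle for no effect and reference inhibitor for full effect; nearly all actives have a fitted effect of over 55% in size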
Target sequence (P08659 whole entry, looked up): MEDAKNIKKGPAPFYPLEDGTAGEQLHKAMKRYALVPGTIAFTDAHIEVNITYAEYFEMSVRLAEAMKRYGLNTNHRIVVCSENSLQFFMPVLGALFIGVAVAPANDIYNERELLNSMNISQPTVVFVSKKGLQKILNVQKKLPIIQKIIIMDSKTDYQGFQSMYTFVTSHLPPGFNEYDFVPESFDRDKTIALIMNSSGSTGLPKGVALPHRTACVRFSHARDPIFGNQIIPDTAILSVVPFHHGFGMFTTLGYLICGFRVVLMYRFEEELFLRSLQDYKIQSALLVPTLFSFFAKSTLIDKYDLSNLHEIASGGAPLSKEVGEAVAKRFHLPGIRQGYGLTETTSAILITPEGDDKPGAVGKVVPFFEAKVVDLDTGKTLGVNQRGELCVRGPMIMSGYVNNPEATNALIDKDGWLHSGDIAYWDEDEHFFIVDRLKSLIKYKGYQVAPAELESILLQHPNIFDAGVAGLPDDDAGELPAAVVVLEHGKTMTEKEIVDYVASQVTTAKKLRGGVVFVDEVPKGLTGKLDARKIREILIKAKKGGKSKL
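Biochemical qHTS of compounds, final roughly 60 µM downward over six points, against 10 nM purified firefly luciferase using Km concentrations of substrates (10 uM D-luciferin, 10 uM ATP) in Tris acetate pH 7.5 buffer; luminescence output.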
The depositor's hits bear a star; u = inconclusive; x = not tested or not shown; [ ] = dose if it differs, or a comment. A selection: hits, their analogues and other compounds. The true share with any hit is near 7.4%. Calls follow the shape of the dose curve; as a rule, active = well fitted curve in the direction sought with a large enough effect; inconclusive = small, poorly fitted or top-dose-only effect, or another doubt; inactive = no such curve, though single readings can be large; an effect the other way counts as inactive or inconclusive. Potency is read from the fitted curve at half-maximal effect.

SMILES	ELG1 genotox	Rab9 prom act	p53 reactivator	SMN2 splice up	NPC1 promoter act	FLuc counter
CC(=O)Nc1ccc(S(=O)(=O)NCCC(=O)NCCOc2ccccc2)cc1	1%	0%	8%	x	0%	6%
COc1ccccc1C(=O)NNC(=O)c1cccc(Br)c1	u	u	x	x	2.8µM*	12µM*
O=C(Nc1cccc(NC(=O)c2nccc3ccccc23)c1)c1ccco1	u	3%	-1%	-7%	1%	8.5µM*
NC(=S)N/N=C/c1ccccc1OC(=O)c1cc2ccccc2oc1=O	8%	-19%	u	x	0%	21µM*
COc1ccc(Nc2nc3ccccc3s2)cc1	u	1.4µM*	6%	10µM*	2.5µM*	5.4µM*
C/C(N)=C(/C#N)C(=O)CSc1nnc(Cc2ccccc2F)n1N	-1%	8%	5%	29%	-7%	0%
CN(C)c1ccc(CNc2ncnc3sccc23)cc1	-7%	-32%	4%	x	-28%	-13%
COc1ccc(-c2coc3cc(O)ccc3c2=O)c(OC)c1	x	x	x	-1%	x	x
Cc1cc(C)c(OCC(=O)Nc2nc(-c3ccccn3)cs2)c(C)c1	-12%	3%	9%	-37%	-3%	-15%
CC(C)NC(=O)c1ccccc1-c1nc(-c2ccccc2Cl)no1	0%	4%	1%	x	2%	15µM*
O=C(O)c1ccc(/C=C/c2nc3ccccc3c(=O)[nH]2)cc1	-3%	-5%	1%	x	12%	15µM*
O=C(c1ccccc1)c1ccc(-c2ccc(O)cc2)cc1	u	3.2µM*	u	x	-2%	17µM*
CCCN(CCC)CCNC(=O)CCC(=O)Nc1ccc2nc(N3CCOCC3)cc(C)c2c1	u	3.5µM*	11%	x	u	-1%
O=C(O)c1ccccc1NN=C1CCCCC1	u	u	u	x	u	11µM*
CC(OC(=O)c1ccc(Cl)nc1)C(=O)Nc1ccc2c(c1)OCO2 (centres undefined)	-1%	5%	2%	x	-33%	u
CCN(c1ccc(NC(=O)COC(=O)c2cc3ccccc3oc2=O)cc1)C(C)C	-1%	-2%	2%	-4%	-11%	u
CC(=O)N1CCC2(CC1)OC(=O)C(C)=C2C(=O)Nc1cc(C)ccc1C	x	x	x	x	x	-1%
COc1ccc(-c2oc3cc(O)c(OC)c(O)c3c(=O)c2OC)cc1	18%	-1%	8%	x	-20%	19µM*
c1ccc(NC2=NCCN2CC2CCCCCC2)cc1	1%	-2%	-11%	x	0%	-3%
COc1cccc(/C=N/NC(=O)c2cccs2)c1	21µM*	2.8µM*	13%	x	u	5.4µM*
Clc1cccc(-c2cc3nc4c(c(N5CCN(c6cnccn6)CC5)n3n2)CCCC4)c1	-1%	9%	24%	-60%	-1%	12µM*
COc1ccc(C(=O)/C=C/Nc2ccc(C)cn2)cc1OC	u	1.6µM*	u	11µM*	2.2µM*	8.5µM*
CCSc1ccc(-c2ccc(C)cc2)nn1	u	0.71µM*	22%	10µM*	1µM*	2.4µM*
O=[N+]([O-])c1cccc(S(=O)(=O)Nc2cccc(-c3ccc(N4CCOCC4)nn3)c2)c1	u	u	26%	x	25%	2.1µM*
CCN(C(=O)COC(=O)/C(C#N)=C/c1ccc(N(C)C)cc1)C1CCS(=O)(=O)C1 (centres undefined)	13%	x	u	x	x	x
SMILES	ELG1 genotox	Rab9 prom act	p53 reactivator	SMN2 splice up	NPC1 promoter act	FLuc counter
CCCn1c(C)nc2c(NCc3ccccc3)nc(C)nc21	x	x	x	-31%	x	x
CCOC(=O)[C@H]1[C@H]2COc3ccccc3[C@@H]2N2C(=O)[C@@H](CO)NC(=O)[C@@]12C	3%	-6%	-6%	x	-5%	2%
Cc1ccc(C(=O)c2c3ccccc3[n+]([O-])n2CCC(N)=O)cc1	5%	-2%	x	x	-11%	u
COc1cc(N=c2ssnc2Cl)cc(OC)c1	-5%	-2%	-6%	-22%	0%	u
C[C@H](CN(C)C)C(O)(c1ccccc1)c1ccccc1	x	x	x	-17%[9.22 µM]	x	x
O=C(NC1CCCC1)c1cc2cc(Br)ccc2o1	u	2.8µM*	-6%	x	3.2µM*	11µM*
Cc1cccc(NC(=O)c2cnn3ccccc23)c1C	15%	u	16%	x	u	u
CN(C)c1ccc(NC(=O)c2sc(SCC(=O)Nc3nccs3)nc2N)cc1	u	u	25%	69%	25%	1.9µM*
Cc1cc(N)c2ccccc2[n+]1CCCCCCCCCCCCCC[n+]1c(C)cc(N)c2ccccc21	x	x	x	-84%	x	x
CC(C)c1ccc(NC(=O)c2ccc3c(c2)CCCN3S(C)(=O)=O)cc1	x	x	x	-43%	x	u
O=C(c1cc(-c2cccs2)on1)N1CCN(c2ccccc2)CC1	0%	2%	u	3%	-2%	17µM*
COc1ccc(-c2cc(C(=O)NCC(C)C)no2)cc1	2.6µM*	0.71µM*	18%	11µM*	1.4µM*	2.4µM*
CC(=O)Nc1cc(-c2nc3ccccc3s2)ccc1C	x	x	x	20%	x	6.7µM*
COc1ccc(C(=O)COC(=O)c2cc(-c3ccccc3)nc3c(C)cccc23)cc1	x	x	x	3%	x	0%
COc1ccccc1NC(=O)c1cc2ccccc2o1	u	u	u	22µM*	u	6.7µM*
Cc1ccc(OCCC(=O)OC(C)C(=O)Nc2ccc(Cl)cn2)cc1 (centres undefined)	0%	3%	5%	x	-2%	0%
Cc1c(C(=O)Nc2cccc3cccnc23)oc2ccccc12	18%	u	2%	3%	26%	-18%
